Compound activity (PubChem BioAssay)
Platelet DG rel: inhibitors of platelet dense granule secretion, primary screen, cell-based, MLPCN, human platelets. human platelet-rich plasma, SFLLRN dense granule ATP release, luminescence. 300,000 compounds, 0.22% hits. inhibition, %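 (compounds screened at 7.5 µM in platelet-rich plasma)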;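 active = mean replicate score, as percent of positive control, at or above 50; inconclusive = mean below 50 but at least one replicate at or above 50; inactive = mean and every replicate below 50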
SKKanGAS inh: S. pyogenes SKKanGAS growth inhibitors in kanamycin, primary screen, streptokinase expression inhibitor project, SKKanGAS strain, BacTiter-Glo luminescence. 6 h. inhibition, % at 7.5 µM. 300,000 compounds, 1.3% hits. AID 1662, 2009;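 active = mean replicate score, as percent of positive control median, at least 50; inconclusive = mean below 50 but one replicate at or above 50; inactive = mean and every replicate below 50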;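 note: strain carries kanamycin resistance gene driven by streptokinase promoter and grows in 40 µg/ml kanamycin; loss of luminescence reflects streptokinase promoter inhibition or plain growth inhibition; 0% = median of DMSO wells and 100% = positive control at its reference dose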
PolyA inhibitor: polyadenylation inhibitors in yeast reporter cells, primary screen, luminescence, S. cerevisiae | activity score, % at 12 µM | AID 1875, 2009 | 300,000 compounds, 0.02% hits | S. cerevisiae SKY197-pL101 polyadenylation reporter, beta-gal luminescence; efflux-impaired pdr1/pdr3 knockout yeast; score 100 = 6 SD above DMSO;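 active = lowest replicate activity score at least 50, where 100 means six control SD above control mean; inconclusive = lowest score under 50 but half or more replicates reach 50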;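 note: yeast exposed to compound for 9 h at 30 °C; higher score means more reporter readthrough which indicates perturbed polyadenylation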
Calb FLC: C. albicans growth inhibition with fluconazole, primary screen, CaCi-2 strain, Alamar Blue fluorescence. C. albicans CaCi-2 (fluconazole-resistant clinical isolate) + fluconazole, 48 h. growth inhibition, % (test concentration not listed). 300,000 compounds, 0.57% hits. AID 1979, 2009;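 active = growth inhibition above about 58% in most replicates, limit read from the data, passing the limit was not always enough; inconclusive = exactly half the replicates above a set limit; inactive = most replicates below a set limit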;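 note: all wells also contain fluconazole at 8 µg/ml as a sub-toxic cotreatment; 0% = median of DMSO wells and 100% = median of geldanamycin control wells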
Yeast superoxide: reduction of superoxide in aged yeast, primary screen, HTS. AID 2690, 2010. superoxide response (% of plate mean), % at 10 µM. 330,000 compounds, 0.18% hits. S. cerevisiae aged cells, superoxide DHE fluorescence; hits give low values;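 active = superoxide response under a set limit, about three screen SD below normal, cut at about 65% in these data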;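 note: yeast aged for seven days with compound at 30 °C before DHE staining; 100% = average MFI of all compound-treated wells on the plate with controls excluded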
CR mimetic CP: superoxide lowering in aged yeast cells, confirmation, cherry picked compounds; 850 compounds, 1% hits; superoxide response (% of plate), % at 10 µM; S. cerevisiae aging, superoxide DHE fluorescence; hits give low values; shares compounds with Yeast superoxide;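 active = superoxide signal below 65% of the plate average of sample wells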;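 note: cells aged with compound for 7 days at 30 degrees C before staining; 100% equals mean DHE fluorescence of all compound wells on the plate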
DHE counter: DHE quenching or ROS scavenging interference in aged yeast, artefact control for yeast caloric restriction mimetic project, S. cerevisiae BY4741, flow cytometry. shares compounds with Yeast superoxide. DHE fluorescence; hits give low values. fluorescence response, % at 10 µM. 850 tested, under 10 active. AID 435000, 2010;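 active = fluorescence response below 15%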;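 note: percent of the mean fluorescence averaged over all compound wells on the plate; lower means stronger quenching of DHE signal or ROS scavenging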
The depositor's hits bear a star; ? = inconclusive; · = no result shown. Rows were chosen to be rich in hits. Some 2% of all compounds tested hit in one or more screens of this group.

SMILES	Platelet DG rel	SKKanGAS inh	PolyA inhibitor	Calb FLC	Yeast superoxide	CR mimetic CP	DHE counter
CCOC(=O)c1cc(=O)n(Cc2ccccc2C)c2ccccc12	-3	-1	8	-6	61*	98	94
CCOC(=O)CSc1nnc(-c2cc(OC)c(OC)c(OC)c2)o1	5	5	-11	2	100	94	98
CC(NS(=O)(=O)c1cccc(C(=O)NCc2ccncc2)c1)c1ccccc1 (stereo unspecified)	·	·	·	·	92	·	·
Cc1cc([N+](=O)[O-])ccc1NC(=O)C(C)N1CCN(c2ccccn2)CC1 (stereo unspecified)	12	-10	-15	25	116	84	96
Cc1ccccc1N1CCN(S(=O)(=O)c2nnc(NC(=O)CC(C)C)s2)CC1	-1	3	-11	-4	110	·	·
CC(C)CC(=O)Nc1cccc(C(C)O)c1 (stereo unspecified)	-3	15	11	2	114	·	·
COc1ccc(O)c(-c2cc(-c3cccs3)[nH]n2)c1	4	-4	3	5	93	·	·
O=C(O)c1cc(=O)[nH]c2ccc(S(=O)(=O)Nc3ccc(F)cc3)cc12	-9	0	-18	0	57*	104	116
O=C(Cc1ccc2ccccc2c1)NC(Cc1ccccc1)C(=O)O (stereo unspecified)	·	·	·	·	108	·	·
O=C(c1ccccc1)N1CCN(c2ccccc2F)CC1	3	1	5	-11	98	119	99
O=C1CC(N2CCN(S(=O)(=O)c3ccccc3F)CC2)C(=O)N1c1ccc(F)cc1F (stereo unspecified)	·	·	·	·	65*	109	89
CC(C(=O)Nc1ccccc1)N1CCN(c2ccccn2)CC1 (stereo unspecified)	5	2	15	-10	103	97	98
CN(C)S(=O)(=O)N1CCN(c2cccc(Cl)c2)CC1	9	-4	14	2	64*	109	89
COc1ccc(C(=O)NC(=S)NNC(=O)c2ccncc2)cc1Br	·	·	·	·	109	·	·
CCOC(=O)c1cccc(S(=O)(=O)N2CCCC2)c1	-19	2	-13	-16	93	107	91
COc1ccccc1C(=O)NNC(=S)NC(=O)c1sc2ccccc2c1Cl	-5	94*	?	-8	109	·	·
Cc1c(NS(=O)(=O)c2ccccc2)cc(Cl)c(O)c1C	0	-7	14	41	142	89	100
CC(C)CNC(=S)NNC(=O)c1csc2c1CCC(C)C2 (stereo unspecified)	-6	-12	6	-14	59*	91	89
OCCCNc1ncnc2c1cnn2-c1ccc(Cl)cc1	0	3	-12	-4	92	92	90
O=C(N/N=C/c1ccc(F)cc1)c1cc(-c2ccc3c(c2)OCO3)n[nH]1	-5	-1	-8	-6	64*	105	94
COc1ccc(OC)c(-n2nnnc2SCC(=O)NCCc2ccccc2)c1	-13	-9	-15	0	53*	114	114
Cc1ccc(C)c(S(=O)(=O)N2CCC(c3nc4c(nnn4Cc4ccc5c(c4)OCCO5)c(=O)[nH]3)CC2)c1	-5	34	-3	4	86	·	·
CC(=O)NC(c1cccs1)c1cc(Cl)c2ccccc2c1O (stereo unspecified)	·	·	·	·	110	·	·
CCCOC(=O)CSc1nnc(-c2cc(OC)c(OC)c(OC)c2)o1	-3	-17	-14	0	92	98	112
COc1cccc(-c2nc(SC)nc3sc(C(=O)NC(C)(C)C)c(N)c23)c1	5	16	0	13	104	·	·
SMILES	Platelet DG rel	SKKanGAS inh	PolyA inhibitor	Calb FLC	Yeast superoxide	CR mimetic CP	DHE counter
O=C(NNC(=O)c1ccc(Cl)cc1Cl)Nc1ccccc1	-1	3	-2	4	63*	99	89
CC(C)(C)c1ccc(NS(=O)(=O)c2ccc(N)cc2)cc1	4	-7	-1	-20	93	131	119
CC(C)C(=O)Nc1ccc(C(=O)NNC(=S)NC(=O)c2cccs2)cc1	0	?	3	-1	100	·	·
Cc1nc2ccccc2c(=O)n1/N=C/c1cc(Br)ccc1O	2	25	2	-5	64*	106	104
CCN(CC)S(=O)(=O)c1ccc(N2CCCC2)c(NC(=O)Cc2cc(OC)c(OC)c(OC)c2)c1	-1	0	-6	-2	102	108	102
Oc1ccc(-c2nc3c4c(ncn3n2)-c2ccccc2CC42CCCC2)cc1	5	95*	-23	3	93	·	·
CC1CCC2(CC1)NC(=O)N(CC(=O)Nc1ccc(C(N)=O)cc1)C2=O (stereo unspecified)	·	·	·	·	107	·	·
COC(=O)c1ccc(NC(=O)CN2CCN(c3ccccn3)CC2)cc1	2	-1	-7	15	94	123	110
CCN(CC)c1ccc(C=Nc2ccc(N(C)C)cc2)c(O)c1	6	6	-43	22	100	·	·
COc1ccc2oc(C(=O)OCC(=O)NC3CCCC3)c(C)c2c1	5	47	-18	5	102	·	·
Cc1[nH]c(=O)[nH]c(=O)c1/C=N/NC(=O)CCCCCNC(=O)OC(C)(C)C	-14	-23	4	-5	76	·	·
CCOC(=O)CSc1ccc2nnc(CCNS(=O)(=O)c3ccc(C)cc3)n2n1	-1	-26	-4	-2	94	·	·
CCC(=O)c1ccc(OCC(=O)N2CCN(c3ncccn3)CC2)cc1	9	49	-10	-4	103	·	·
CC(C)Nc1ncnc2c1cnn2-c1ccccc1	11	11	19	-3	103	108	89
O=C(CCN1C(=O)C2CC=CCC2C1=O)Nc1nc(-c2ccc(F)c(F)c2)cs1 (stereo unspecified)	·	·	·	·	92	·	·
N#Cc1ccc(N2CCN(C(=O)c3cccc(F)c3)CC2)c(F)c1	-6	-5	13	1	109	99	102
Cc1[nH]c2ccccc2c1N=Nc1ccccc1F	-1	4	-36	24	65*	91	98
CC(=NNC(=O)Cn1ccc(C(F)(F)F)n1)c1ccc(-n2ccnc2)cc1	·	·	·	·	113	·	·
Cc1noc(C)c1C(=O)N(CC(C)C)c1nc2ccccc2s1	-14	-10	16	5	61*	90	91
CSc1ncc(Cl)c(C(=O)Nc2c(C)cccc2C)n1	4	-5	-7	3	106	108	105
O=C1[C@@H]2CSCN2C(=O)CN1Cc1c(F)cccc1Cl	0	-2	-2	3	101	·	·
CCN(CC)C(=O)CSc1nc(-c2ccccc2)cc(=O)[nH]1	12	3	0	-9	85	·	·
CCCCn1nc(NC(=O)c2cccs2)c2cc3ccccc3nc21	6	6	-22	10	65*	99	92
CCSc1ncc(Cl)c(C(=O)Nc2ccccc2Cl)n1	-2	-1	-12	-1	93	108	101
